Measurements reported in PubChem BioAssay (NCI).
About 83,000 compounds went through this panel and 20% of them were active in at least one assay; those are over-represented in the sample as a whole.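 Method: cells in 96-well plates; compound added at one concentration; 48 h incubation; percent growth measured; values under 10 scored active.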 Unmarked numbers belong to inactive results. Active and inactive are the calls of the source.

What was measured:
Assay in all cases: NCI-60 one-dose screen, 48 h (100 = growth as untreated, 0 = no growth, -100 = all killed)
Settings in all cases: 10 µM unless noted
NCI-H23 lung = system: NCI-H23 lung
NCI-H226 lung = system: NCI-H226 lung
NCI-H322M lung = system: NCI-H322M lung
HOP-62 NSCLC = system: HOP-62 NSCLC
NCI-H460 lung = system: NCI-H460 lung
A549/ATCC NSCLC = system: A549/ATCC NSCLC
786-0 renal = system: 786-0 renal
COLO 205 colon = system: COLO 205 colon
DU-145 prostate = system: DU-145 prostate
K-562 leukemia = system: K-562 leukemia
MALME-3M melanoma = system: MALME-3M melanoma
MDA-MB-231 breast = system: MDA-MB-231 breast
RXF 393 renal = system: RXF 393 renal
SF-268 CNS = system: SF-268 CNS
SF-295 CNS = system: SF-295 CNS
SF-539 CNS = system: SF-539 CNS
UACC-257 melanoma = system: UACC-257 melanoma
M14 melanoma = system: M14 melanoma
HOP-92 NSCLC = system: HOP-92 NSCLC
NCI-H522 lung = system: NCI-H522 lung

| Structure (SMILES) | growth (NCI-H23 lung) | growth (NCI-H226 lung) | growth (NCI-H322M lung) | growth (HOP-62 NSCLC) | growth (NCI-H460 lung) | growth (A549/ATCC NSCLC) | growth (786-0 renal) | growth (COLO 205 colon) | growth (DU-145 prostate) | growth (K-562 leukemia) | growth (MALME-3M melanoma) | growth (MDA-MB-231 breast) | growth (RXF 393 renal) | growth (SF-268 CNS) | growth (SF-295 CNS) | growth (SF-539 CNS) | growth (UACC-257 melanoma) | growth (M14 melanoma) | growth (HOP-92 NSCLC) | growth (NCI-H522 lung) |
| --- | --- | --- | --- | --- | --- | --- | --- | --- | --- | --- | --- | --- | --- | --- | --- | --- | --- | --- | --- | --- |
| COc1cc(OC)c2c3nc4cc(C)c(C)cc4nc3n(CCN(C)C)c2c1 | 67.4% | 72.4% | 73.3% | 70.9% | 53.7% | 8.98% (active) | 50.7% | 48.4% | 60.4% | 1.64% (active) | -36.1% (active) | 38% | -18.4% (active) | 86.2% | 53.7% | -83.5% (active) | 101% | 47.9% |  |  |
| C=C1CCC2C3(C)COC(c4cccs4)OC3CCC2(C)C1CC(Sc1ccccc1)C1=CCOC1=O (stereo not given) | 79.1% | 87.7% | 94.9% | 118% | 107% | 79.7% | 91.9% | 115% | 94.4% | 40.7% | 103% | 89.3% | 107% | 96.6% | 92.5% | 95% | 95.6% | 83.3% |  |  |
| O=c1oc2ccccc2cc1-c1csc(N=Nc2c(O)[nH]c3ccc(Cl)cc23)n1 | 98.7% | 98.3% | 114% | 101% | 109% | 102% | 86.3% | 136% | 98% | 104% | 96.2% | 113% |  | 82.1% | 87.9% | 94.2% | 104% | 109% |  |  |
| CNC(=O)c1cccc(NC(=O)c2ccc3c(c2)nnn3/C(C#N)=C/c2ccccn2)c1 | -39.3% (active) | -97.4% (active) |  | 82.7% | 51.5% | 83.2% | -95.9% (active) | -86.6% (active) | 21.7% | 0.0446% (active) | -97% (active) |  | -97.9% (active) | 24.4% | 84.3% | -72.8% (active) | -67.2% (active) | -73.6% (active) | -29.5% (active) | -90% (active) |
| Cn1cc(-c2cc(N)n3nc(-c4c[nH]c5ccccc45)cc3n2)c2cc(Br)cnc21 | -63.8% (active) | -33.1% (active) |  | -51.2% (active) | -65.1% (active) | -33% (active) | -77% (active) | -89.3% (active) | 5.95% (active) | -23.9% (active) | -83.9% (active) | -83.4% (active) | -76.3% (active) | 0.392% (active) | -71.6% (active) | -93.5% (active) | -78.9% (active) | -71% (active) |  | -75.4% (active) |
| CCCCNC(=S)Nc1ccc(OCc2nc3ccccc3[nH]2)cc1 | 70% | 102% |  | 69.5% | 69.7% | 49.7% | 62.3% | 95.6% | 58.9% | 28.6% | 77.5% | 65.2% | 99.5% | 44.2% | 53.7% | 56.2% | 83.5% | 55.1% | 96.2% | 36.2% |
| CCCCCCn1c(O)c(N=Nc2nc(-c3cc4ccccc4oc3=O)cs2)c2ccccc21 | -20.9% (active) | 67.8% |  | 39.9% | 5.99% (active) | -16.6% (active) | -64.8% (active) | 4.61% (active) | 10.1% | 29.8% | -72.1% (active) | -65.6% (active) |  | 11% | 47.8% | 56.1% | 46.3% | -4.72% (active) |  | -21.8% (active) |
